Screening data deposited in PubChem by several laboratories.
E-sel TNF inh = E-selectin induction blockers in HUVEC – imaging, immunofluorescence, high content, primary screen; HUVEC TNFa-induced E-selectin immunofluorescence; inhibition, % at 2 µM; 120,000 compounds, 0.71% hits;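 active means inhibition above the batch mean plus 3 SD, and confirmed as a hit on visual image review, cut at about 43% in these data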
CYP2C19 act = human CYP2C19 activators, primary screen, biochemical, luminescence; 96,000 tested, under 10 active; recombinant CYP2C19, luciferin-H EGE luminescence; hits give high values; 0 = fully inhibited enzyme, 1 = untreated enzyme; activation factor at 5 µM; Cytochrome P450 2C19 (Homo sapiens), P33261;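 active means activation factor of at least 2 at 5 µM in the primary screen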
Target sequence (P33261 whole entry, looked up): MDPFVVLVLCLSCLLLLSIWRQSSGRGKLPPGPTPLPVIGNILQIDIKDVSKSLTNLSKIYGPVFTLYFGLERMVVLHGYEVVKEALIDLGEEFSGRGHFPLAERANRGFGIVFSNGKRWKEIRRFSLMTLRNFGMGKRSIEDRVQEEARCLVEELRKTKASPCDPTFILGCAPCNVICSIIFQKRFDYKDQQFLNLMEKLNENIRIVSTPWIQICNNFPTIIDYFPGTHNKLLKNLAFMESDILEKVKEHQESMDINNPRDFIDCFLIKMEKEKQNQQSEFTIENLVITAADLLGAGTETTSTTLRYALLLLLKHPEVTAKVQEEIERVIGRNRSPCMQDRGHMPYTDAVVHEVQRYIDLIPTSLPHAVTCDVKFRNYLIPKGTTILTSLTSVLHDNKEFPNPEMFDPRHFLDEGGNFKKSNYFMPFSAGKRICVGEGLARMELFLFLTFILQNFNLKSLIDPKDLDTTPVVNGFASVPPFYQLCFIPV
CYP2C9 inhib = blockers of cytochrome P450 2C9 activity – biochemical, luminescence, ADME assay, primary screen; P11712; CYP2C9 Supersomes, luciferin-H conversion; inhibition, % at 5 µM; 96,000 compounds, 20% hits; AID 777, 2007;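 active means blocking of liver enzyme CYP2C9 beyond about 50% at 5 µM, limit read from the data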
CYP2C19 inh = blockers of cytochrome P450 2C19 activity – biochemical, luminescence, ADME assay, primary screen | CYP2C19 Supersomes, luciferin-H EGE luminescence, 30 min | inhibition, % at 5 µM | 96,000 compounds, 21% hits | AID 778, 2007;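 active means CYP2C19 inhibition above a set limit at 5 µM in the primary screen, cut at about 50% in these data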
CYP2C9 activ = human CYP2C9 activators, primary screen, biochemical, luminescence. recombinant CYP2C9, luciferin-H conversion; hits give high values; factor 1 = untreated enzyme, 0 = blocked. Cytochrome P450 2C9 (Homo sapiens), P11712. activation factor at 5 µM. 96,000 compounds, 1.4% hits;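 active means activation factor of 2 or more for CYP2C9 at a 5 µM dose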
cytoskel mod = modifiers of F-actin cytoskeleton organization, primary screen, imaging, HUVEC, phalloidin staining, high-content imaging; HUVEC TNFa F-actin phalloidin imaging; inhibition, % at 2 µM; 91,000 compounds, 0.18% hits; AID 836, 2007;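 active means inhibition above the batch mean plus 3 SD and confirmed as a hit by visual image inspection, cut at about 30% in these data, passing the limit was not always enough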
Of the large screens only hits and unclear results are named; the others gave an inactive call. The list is not random: actives were taken first. Their share in the collection is about 22%.

CCC(C)[C@H](NC(=O)Nc1ccc(Oc2ccccc2)cc1)C(=O)O (stereo not given in full)	none
COCCCNc1cc(C)nc2ccccc12	none
O=C(CCC1CCCCC1)NCc1ccncc1	CYP2C19 inh 88.6
COc1ccc(N=N/C(=C\O)C(=O)c2ccco2)cc1	none (no result: CYP2C19 act, CYP2C9 inhib, CYP2C19 inh, CYP2C9 activ, cytoskel mod)
Nc1nnnn1NCc1cccc(OCc2ccccc2)c1	none
O=C(CSc1nnc(-c2cccc(F)c2)o1)Nc1nncs1	none (no result: CYP2C19 act, CYP2C9 inhib, CYP2C19 inh, CYP2C9 activ, cytoskel mod)
O=c1[nH]c(Nc2ccc(F)cc2)cc2ccccc12	CYP2C9 inhib 78, CYP2C19 inh 86
CCOC(=O)c1cc2sccc2n1CC(=O)Nc1ccc(OC)c(OC)c1	CYP2C19 inh 87 (no result: E-sel TNF inh)
CCOC(=O)N1CCN(C(=O)CN(C2CCCCC2)S(=O)(=O)c2ccc(F)cc2)CC1	none
CN1CCN(C(=O)c2ccc(N(Cc3ccc(Cl)cc3)S(C)(=O)=O)cc2)CC1	none
CCOC(=O)c1cc2sccc2n1CC(=O)N1CCc2ccccc21	none (no result: E-sel TNF inh)
O=C(OCc1ccccc1Cl)c1ccc(-n2cnnc2)cc1	CYP2C9 inhib 90, CYP2C19 inh 98
CS(=O)(=O)N(CC(=O)N1CCc2ccccc2C1)Cc1ccccc1	CYP2C9 inhib 80.1, CYP2C19 inh 86.3
COc1cccc(NC2c3ccccc3C(=O)N2Cc2ccco2)c1 (stereo not given)	CYP2C9 inhib 57 (no result: E-sel TNF inh)
COc1cccc(C2C(C(C)=O)=C(O)C(=O)N2CCc2c[nH]c3ccccc23)c1 (stereo not given)	CYP2C9 inhib 70
CNC(=O)NC1CCCCc2sccc21 (stereo not given)	none
N#CCCn1c(SCC(=O)NCCc2ccc(F)cc2)nc2ccccc21	CYP2C19 inh 82 (no result: E-sel TNF inh)
C=CCn1c(O)c(C(CC)=NCc2cccnc2)c(=O)[nH]c1=O	CYP2C19 inh 54 (no result: E-sel TNF inh)
CN1CCN(C(=S)Nc2ccc(Cl)cc2Cl)CC1	none
COc1cc(Cn2c(-c3nonc3N)nc3ccccc32)ccc1C	CYP2C9 inhib 74
c1ccc2c(N3CCOCC3)nc(-c3ccncc3)nc2c1	none (no result: CYP2C19 act, CYP2C9 inhib, CYP2C19 inh, CYP2C9 activ)
COc1ccc(C2CC(=O)C3=C(C2)Nc2ccccc2N(C(C)=O)C3c2ccco2)cc1 (stereo not given)	none (no result: E-sel TNF inh)
CCOC(=O)N1CCC(NC(=O)C2CCCN(C(=O)N3CCOc4ccccc43)C2)CC1 (stereo not given)	CYP2C9 inhib 79.6 (no result: cytoskel mod)
C=CCn1c(CCNC(=O)c2cccs2)nnc1SCC(=O)c1ccc(Cl)cc1	CYP2C9 inhib 78.9, CYP2C19 inh 77.5
O=C(CN(Cc1ccc(F)cc1)C(=O)c1ccco1)NCc1ccc(F)cc1	CYP2C19 inh 83.4
NNC(=O)CN1C(c2ccccc2)=Nc2ccc(Br)cc2C1c1ccccc1 (stereo not given)	none (no result: CYP2C19 act, CYP2C9 inhib, CYP2C19 inh, CYP2C9 activ, cytoskel mod)
CNC(=O)/C(C#N)=C/c1c(N(Cc2ccccc2)Cc2ccccc2)nc2c(C)cccn2c1=O	none (no result: CYP2C19 act, CYP2C9 inhib, CYP2C19 inh, CYP2C9 activ, cytoskel mod)
COc1ccccc1CNC(=O)c1cn(C)c(=O)c2cc(OC)c(OC)cc12	none
CCOc1cc(C(=O)Nc2ccccc2N2CCN(S(C)(=O)=O)CC2)cc(OCC)c1OCC	none
O=C(CSc1nnc(Cc2ccccc2)o1)Nc1ccccc1	none (no result: CYP2C19 act, CYP2C9 inhib, CYP2C19 inh, CYP2C9 activ, cytoskel mod)
CCn1c(SCC(N)=O)nc2sc3c(c2c1=O)CCCC3	CYP2C9 inhib 55
COc1cc(S(=O)(=O)Nc2ncccc2C)c(OC)cc1Cl	CYP2C19 inh 91
CN(C)S(=O)(=O)N1CCN(C(=O)c2ccccc2Cl)CC1	CYP2C19 inh 76 (no result: cytoskel mod)
O=[N+]([O-])c1ccc(N2CCN(CCO)CC2)cc1Sc1nc2ccccc2[nH]1	CYP2C9 inhib 56
CSc1nc2sc3c(c2c(=O)n1C)CCCC3	none (no result: cytoskel mod)
CC1CCCC(N2C(=O)NC(NC(=O)c3ccco3)(C(F)(F)F)C2=O)C1C (stereo not given)	CYP2C19 inh 63 (no result: E-sel TNF inh)
Cc1nn(C)c(Cl)c1NC(=O)OCc1ccc(Cl)cc1Cl	CYP2C19 inh 68
Cc1ccc(-c2noc(CCC(=O)N3CCCC3)n2)cc1	CYP2C9 inhib 52, CYP2C19 inh 52
CCn1c(C(=O)O)c(CC(=O)Nc2ccccc2F)c2ccccc21	none (no result: CYP2C19 act, CYP2C9 inhib, CYP2C19 inh, CYP2C9 activ, cytoskel mod)
CCSc1ccccc1C(=O)NCc1ccc2c(c1)OCO2	CYP2C19 inh 99 (no result: E-sel TNF inh)
CCOC(=O)c1ccc2c(c1)nc(C1CCN(S(=O)(=O)c3cccs3)CC1)n2CC	CYP2C9 inhib 87, CYP2C19 inh 84
Cn1c(-c2nonc2NC(=O)c2ccc(C(C)(C)C)cc2)nc2ccccc21	none (no result: E-sel TNF inh, cytoskel mod)
COc1ccc(CNC(=O)c2cnc3cc(C)ccn3c2=O)cc1	CYP2C19 inh 62
CCn1c(SCC(=O)Nc2nonc2C)nnc1-c1ccco1	CYP2C19 inh 85.5
CC(c1ccco1)N(C(=O)C12CC3CC(CC(C3)C1)C2)c1ccccn1 (stereo not given)	E-sel TNF inh 100
C=CCSc1nnc2n(CCc3ccccc3)c(=O)c3c4c(sc3n12)COC(C)(C)C4	none
O=S1(=O)c2cccc3cccc(c23)N1Cc1ccc(-c2nnco2)cc1	CYP2C9 inhib 53, CYP2C19 inh 68
COc1ccc(-n2nnnc2SCC(=O)N2C(C)CCCC2C)c(OC)c1 (stereo not given)	CYP2C19 inh 75
Cc1ccc(S(=O)(=O)N2CCC(C(=O)Nc3ccccc3N3CCCCC3)CC2)cc1	CYP2C9 inhib 86.8, CYP2C19 inh 79.7
C=CCOc1nc2c(c(=O)n(C)c(=O)n2C)n1Cc1ccccc1Cl	none
COc1ccc(C(C#N)N2CCC(c3ccccc3)=N2)cc1OC (stereo not given)	none (no result: CYP2C19 act, CYP2C9 inhib, CYP2C19 inh, CYP2C9 activ, cytoskel mod)
CNc1oc(-c2ccc(Cl)cc2)nc1P(=O)(c1ccccc1)c1ccccc1	CYP2C9 inhib 64
CCN(CC)c1cc(Oc2ccccc2)ncn1	CYP2C19 inh 80
O=C(NCc1ccccc1)C1(c2ccccc2)CCN(S(=O)(=O)c2ccccc2)CC1	none
CC(C(=O)Nc1ccc(Cl)cc1)c1ncc(C(F)(F)F)cc1Cl (stereo not given)	CYP2C19 inh 93.6 (no result: E-sel TNF inh)
CCCOc1ccc(C2NC(=O)NC2=O)cc1 (stereo not given)	none (no result: CYP2C19 act, CYP2C9 inhib, CYP2C19 inh, CYP2C9 activ)
COc1cc2nc(-c3ccccc3)nc(N3CCCC3)c2cc1OC	none
Cn1c(=O)c(NC(=O)c2ccccc2)c2n(c1=S)CCCCC2	none
CCNc1nc(N)nc(Oc2ccc(OCCOc3ccccc3)nn2)n1	none
COc1ccc(/C(O)=C/c2nc3ccccc3n(-c3ccccc3)c2=O)cc1	none
COC(=O)Cc1cc(=O)n2[nH]cnc2n1	none
COc1cc2[nH]c3c(N4CCC(C(N)=O)CC4)ncnc3c2cc1OC	none (no result: E-sel TNF inh)
